Reference: the supplement of paper PMC11732987, “Enantioselective OTUD7B fragment discovery through chemoproteomics screening and high-throughput optimisation” (Communications Chemistry, 2025)
A number with no mark means an inactive call.

The molecules below were run against T1, VCPIP1 (UniProt Q96JH7) (assay: log2 ratio of Biotin-Ahx-Ub-VS probe labelling (fragment/DMSO); higher = less target engagement (more negative = stronger competition), active = hit call of the paper (q ≤ 0.05, log2 ratio ≤ -1)). Settings: compound concentration: 200 uM; treatment time: 3 h.
T1 sequence (whole entry): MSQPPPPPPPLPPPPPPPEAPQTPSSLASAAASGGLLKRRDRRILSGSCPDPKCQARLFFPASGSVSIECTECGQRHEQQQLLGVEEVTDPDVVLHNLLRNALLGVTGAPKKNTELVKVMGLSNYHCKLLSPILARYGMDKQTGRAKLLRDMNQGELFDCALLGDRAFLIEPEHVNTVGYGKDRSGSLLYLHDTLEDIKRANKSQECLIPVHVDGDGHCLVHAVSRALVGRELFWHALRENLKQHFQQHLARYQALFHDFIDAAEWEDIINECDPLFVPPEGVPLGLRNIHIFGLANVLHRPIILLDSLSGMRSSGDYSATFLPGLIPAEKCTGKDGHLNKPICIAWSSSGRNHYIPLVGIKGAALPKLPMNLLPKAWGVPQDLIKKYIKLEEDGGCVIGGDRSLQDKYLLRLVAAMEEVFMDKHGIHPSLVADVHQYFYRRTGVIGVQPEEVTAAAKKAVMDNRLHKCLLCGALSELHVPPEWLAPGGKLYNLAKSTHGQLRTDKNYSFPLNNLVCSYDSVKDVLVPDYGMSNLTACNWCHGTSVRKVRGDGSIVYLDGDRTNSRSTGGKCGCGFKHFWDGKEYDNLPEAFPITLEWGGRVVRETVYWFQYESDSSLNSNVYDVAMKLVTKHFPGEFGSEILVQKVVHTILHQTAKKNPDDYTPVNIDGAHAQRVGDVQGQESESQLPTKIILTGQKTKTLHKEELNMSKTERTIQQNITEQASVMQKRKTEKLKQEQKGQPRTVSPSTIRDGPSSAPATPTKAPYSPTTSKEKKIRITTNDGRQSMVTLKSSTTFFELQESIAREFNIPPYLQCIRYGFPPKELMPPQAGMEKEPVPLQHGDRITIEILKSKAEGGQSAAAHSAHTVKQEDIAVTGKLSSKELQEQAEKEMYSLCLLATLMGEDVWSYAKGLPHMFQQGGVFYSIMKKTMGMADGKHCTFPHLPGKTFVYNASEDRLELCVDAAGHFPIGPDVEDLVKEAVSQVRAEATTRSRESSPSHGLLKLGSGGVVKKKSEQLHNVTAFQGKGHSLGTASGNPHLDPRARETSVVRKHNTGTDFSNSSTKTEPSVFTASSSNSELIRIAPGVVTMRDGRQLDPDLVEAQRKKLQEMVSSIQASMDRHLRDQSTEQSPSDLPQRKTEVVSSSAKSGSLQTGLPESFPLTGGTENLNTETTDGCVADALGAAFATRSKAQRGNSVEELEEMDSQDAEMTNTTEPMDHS
Protocol: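 Competitive ABPP in HEK293T cell lysate. Lysates were treated with each chloroacetamide fragment at 200 µM for 3 h, then with Biotin-Ahx-Ub-VS (0.5 µM, 1 h), NeutrAvidin-enriched and analysed by diaPASEF LC-MS/MS. Protein LFQ was median-normalised; average log2 ratio is fragment/DMSO from an unpaired t-test (n=3 treated, n=44 DMSO). Hits: q ≤ 0.05, log2 ratio ≤ -1, unique peptides ≥ 2.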

SMILES	log2 ratio of Biotin-Ahx-Ub-VS probe labelling
CN(CCc1ncc(Br)cn1)C(=O)CCl.Cl	-2.5 (active)
Cc1cc(C(=O)NC2CCN(C(=O)CCl)CC2)no1	-0.548
Cc1nc(CNC(=O)CCl)c2ccccn12.Cl	-0.406
Cc1cc(Cl)ccc1NC(=O)CCl	-0.193
O=C(CCl)N1CCOC2(CCC2)CC1	-0.287
O=C(CCl)Nc1cccc2ncccc12	-0.848
O=C(CCl)N1CCC(c2nc3ccccc3o2)CC1	-2.76 (active)
CC(c1ccccc1)N(C)C(=O)CCl (stereo not given)	-0.328
Cc1ccn2cc(CNC(=O)CCl)nc2c1.Cl	-0.598
Cc1ccc(N(C(=O)CCl)C2C=CS(=O)(=O)C2)cc1 (stereo not given)	-0.0885
O=C(CCl)Nc1cc2c(cc1Cl)OCCO2	-0.947
CN(C)S(=O)(=O)c1ccccc1CNC(=O)CCl	-1.15 (active)
Cl.Cn1nccc1C(NC(=O)CCl)c1ccccc1 (stereo not given)	-1.2 (active)
CC(C)n1nccc1NC(=O)CCl	-0.897
Cc1nc(CC2CCN(C(=O)CCl)CC2)no1	-0.733
COc1ccccc1C(C)NC(=O)CCl (stereo not given)	-0.998
Cc1ccc(-c2nnc(C)[nH]2)c(NC(=O)CCl)c1	-2.55 (active)
O=C(CCl)NC1CCC(C(F)(F)F)CC1 (stereo not given)	-1.35 (active)
Cc1n[nH]c2c1CN(C(=O)CCl)CC2	-1.02 (active)
Cl.O=C(CCl)N1CCc2ncncc2C1	-0.0226

SMILES	log2 ratio of Biotin-Ahx-Ub-VS probe labelling
O=C(CCl)N1CCC(OCc2ccccc2F)CC1	-2.86 (active)
Cc1ccc(C)c(NC(=O)CCl)c1	-1.52 (active)
CN(CCC(O)c1ccc(Br)cc1)C(=O)CCl (stereo not given)	-2.63 (active)
O=C(CCl)N[C@H]1CC[C@@H](CO)CC1	-1.4 (active)
CN(Cc1nc2ccccc2[nH]1)C(=O)CCl.Cl	-0.467
C/C(=C\CNC(=O)CCl)c1cnn(C)c1.Cl	-1.53 (active)
O=C(CCl)NC1CCN(C(=O)C2CCCCC2)CC1	-0.826
Cc1ccc(N(CCC#N)C(=O)CCl)cc1C	-2.17 (active)
O=C(CCl)N1CCC(O)(Cc2ccc(F)cc2)C1 (stereo not given)	-2.24 (active)
O=C(CCl)N1CCN(C(=O)N2CCCCC2)CC1	-0.906
CC(=O)C1CCCCN1C(=O)CCl (stereo not given)	-0.0774
CN1C(=O)c2ccc(NC(=O)CCl)cc2C1=O	-2.49 (active)
CC1Cc2ccccc2N1C(=O)CCl (stereo not given)	-1.3 (active)
Cc1cc(NC(=O)CCl)n(-c2ccccc2)n1	-0.6
C[C@@H](NC(=O)CCl)c1cccc(C#N)c1	-0.466
Cl.O=C(CCl)N1CCn2cncc2C1	-0.196
O=C(CCl)NC1CCS(=O)(=O)c2ccccc21 (stereo not given)	-1.22 (active)
O=C(CCl)NC(Cn1ccccc1=O)c1ccccc1 (stereo not given)	-0.334
O=C(CCl)NC1CCOc2ccccc21 (stereo not given)	-2.21 (active)
COc1ccc(Cl)cc1NC(=O)CCl	-1.52 (active)
